Assay outcomes as filed in PubChem.
The list is not random: actives were taken first. Their share in the collection is about 1.6%.
Efflux pump mplx: inhibitors of Candida antifungal efflux pumps expressed in yeast. 330,000 tested, 0.44% active. inhibition, % at 10 µM. S. cerevisiae Candida pump triplex, Nile Red efflux;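 active means plate passing quality check with inhibition over a set limit, or well fluorescence over plate mean plus 4 SD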;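 further: Nile Red retained in pooled yeast measured as flow cytometry median fluorescence; higher means more Nile Red kept so more efflux inhibition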
ATG4B inhibitor: ATG4B (human) cysteine protease inhibition; ATG4B cleavage of LC3-PLA2, NBD-HPC fluorescence, 1 h; inhibition, % at 8.33 µM; 340,000 tested, 0.51% active; AID 504462; in the data active means inhibition above about 40%
Target sequence (Q9Y4P1 whole entry, looked up): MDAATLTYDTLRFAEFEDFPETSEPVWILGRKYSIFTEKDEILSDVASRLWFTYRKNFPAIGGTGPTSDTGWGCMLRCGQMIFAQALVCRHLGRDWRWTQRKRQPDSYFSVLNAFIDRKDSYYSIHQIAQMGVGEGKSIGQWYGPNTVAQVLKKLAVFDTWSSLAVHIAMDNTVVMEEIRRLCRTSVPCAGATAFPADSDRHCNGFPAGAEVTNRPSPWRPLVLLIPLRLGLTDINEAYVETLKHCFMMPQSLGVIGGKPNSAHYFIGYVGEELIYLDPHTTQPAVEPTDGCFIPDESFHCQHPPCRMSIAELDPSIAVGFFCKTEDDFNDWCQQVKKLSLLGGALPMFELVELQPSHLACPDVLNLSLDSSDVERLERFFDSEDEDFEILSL
GRK2 inh: inhibitors of human GRK2 displacing RNA aptamer; P25098; bead flow cytometry, FAM-aptamer displacement from GRK2; inhibition of aptamer binding, % at 10 µM; 330,000 tested, 0.59% active; AID 488847;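 active means inhibition of aptamer binding above 40%, roughly 3 SD of noise, on plates passing a quality check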;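 further: median bead fluorescence of bound FAM aptamer so fluorescent compounds give negative values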
CR mimetic SO: caloric restriction mimetics inhibiting age-related superoxide in yeast. S. cerevisiae aged cells, superoxide DHE fluorescence; hits give low values. superoxide response (% of plate mean), % at 10 µM. 330,000 tested, 0.18% active;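 active means superoxide response under a set limit, about three screen SD below normal, cut at about 65% in these data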;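 further: yeast aged for seven days with compound at 30 °C before DHE staining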
Cmpd fluor yeast: flagged as fluorescent in efflux inhibitor counter-screen. S. cerevisiae AD/pABC3, compound fluorescence, flow cytometry. shares compounds with Efflux pump mplx. 1,700 tested, 4% active. fluorescence ratio to DMSO, % at 10 µM;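 active means fluorescence ratio to DMSO above its plate's cutoff, the plate mean ratio plus 5 SD, cut at about 210% in these data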;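 further: unstained yeast with no Nile Red so the signal is compound autofluorescence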
CaMdr1 efflux inh: blocks the Candida albicans Mdr1 efflux pump in yeast. shares compounds with Efflux pump mplx. S. cerevisiae AD/CaMDR1, Nile Red efflux, flow cytometry. inhibition, % at 10 µM. 1,700 tested, 1% active; in the data active means inhibition above about 26%;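 further: higher means more Nile Red retained so more efflux inhibition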
Cdr2 pump inh: blocks the Candida albicans Cdr2 efflux pump in yeast. S. cerevisiae AD/CaCDR2, Nile Red retention, flow cytometry. 1,700 tested, 4% active. shares compounds with Efflux pump mplx. Nile Red retention ratio vs DMSO, % at 10 µM; in the data active means Nile Red retention ratio vs DMSO above about 190%;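 further: higher ratio means more blocking of Cdr2 efflux of the dye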
Cdr1 pump inh: inhibitors of Candida albicans Cdr1 efflux pump | shares compounds with Efflux pump mplx | S. cerevisiae AD/CaCDR1, Nile Red efflux, flow cytometry | inhibition, % at 10 µM | 1,700 tested, 1% active | AID 588522;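 active means inhibition above the screen-wide mean plus twice its standard deviation, cut at about 32% in these data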
Hits are given with their value; - = inactive; . = no result given; + = active, no number.

SMILES | Efflux pump mplx | ATG4B inhibitor | GRK2 inh | CR mimetic SO | Cmpd fluor yeast | CaMdr1 efflux inh | Cdr2 pump inh | Cdr1 pump inh
Cc1nnc(SCc2cccc3ccccc23)n(N)c1=O | - | - | - | - | . | . | . | .
C/C(=N\NC(=O)c1c(-c2ccccc2Cl)noc1C)c1cccc(NC(=O)C(C)C)c1 | - | - | - | - | . | . | . | .
Cc1cccc(NC(=S)N(CCN(C)C)Cc2cccs2)c1 | 1.0 | - | - | - | - | - | - | -
Cc1onc(-c2c(F)cccc2Cl)c1C(=O)NC(=S)NC1CCS(=O)(=O)C1 (configuration not stated) | 6.5 | - | - | - | - | - | - | -
Cc1ccc(/C=C2\CCC3=C2OC(N)=C(C#N)C3c2ccc(C)cc2)cc1 (configuration not stated) | 3.6 | - | - | - | - | - | - | -
CC(OC(=O)CCN1C(=O)C2CC=CCC2C1=O)C(=O)Nc1cccc(Cl)c1 (configuration not stated) | - | - | - | - | . | . | . | .
Cc1cc(C)c(S(=O)(=O)N2CCc3ccccc32)c(C)c1 | 0.9 | - | - | - | - | - | - | -
O=C(CN1C(=O)CC(c2ccco2)Sc2ccccc21)Nc1ccc2c(c1)OCCO2 (configuration not stated) | 0.7 | - | - | - | - | - | - | -
Cc1nc([N+](=O)[O-])cn1CC(=O)c1ccc(F)cc1 | - | - | - | - | . | . | . | .
CCSc1cc(N2CCCC2)nc(-c2ccc(C)cc2)n1 | - | - | - | - | - | - | - | -
COc1ccc(NC(=O)CCC(=O)OCc2ccc([N+](=O)[O-])cc2)cc1 | - | - | - | - | . | . | . | .
Cc1ccc(-n2nc3c(=O)n(CC(=O)NCc4ccc(C)o4)nc(C)c3c2C)cc1 | - | - | - | - | . | . | . | .
COc1cccc(C2CC(c3ccccc3)=NN2S(=O)(=O)c2ccc(C)cc2)c1OC (configuration not stated) | 1.4 | - | - | - | - | - | - | -
Cc1onc(-c2c(F)cccc2Cl)c1C(=O)NC1CCCCCC1 | - | - | - | - | . | . | . | .
O=C1c2cccc3c([N+](=O)[O-])ccc(c23)C(=O)N1c1ccc(Cl)cn1 | 2.1 | - | - | - | 265 | - | - | -
COc1ccc(CC(=O)O/N=C(\N)c2ccc(C)cc2)cc1 | - | - | - | - | - | - | - | -
COc1ccccc1-c1sc2cc3c(cc2c1-c1ccc(OCCN2CCOCC2)cc1)OCO3 | - | - | - | - | - | - | - | -
O=C(CSc1nc(O)c(-c2ccccc2)c(=O)[nH]1)N1CCOCC1 | - | - | - | - | . | . | . | .
COc1ccc(OC(=O)c2c(C)nn(-c3ccccc3)c2C)cc1 | - | - | - | - | . | . | . | .
COc1cc(/C=C2\SC(=S)N(NC(=O)c3cccnc3)C2=O)ccc1O | - | - | - | - | - | - | - | -
O=C(COc1cccc2cccnc12)N1CCc2ccccc21 | - | - | - | - | . | . | . | .
O=C(COC(=O)c1ncc(Cl)c(Cl)c1Cl)NCCc1ccccc1 | - | - | - | - | . | . | . | .
CCOc1ccc(NC(=O)C2CC(=O)N(c3ccc4c(c3)OCCO4)C2)cc1OCC (configuration not stated) | - | - | - | - | . | . | . | .
O=C(N[C@@H](Cc1ccccc1)C(=O)OCc1ccccc1)c1nc[nH]c1C(=O)N1CCc2ccccc2C1 | - | - | - | - | . | . | . | .
Cc1ccc(NC(=S)N(CCN(C)C)Cc2cccs2)c(C)c1 | - | - | - | - | . | . | . | .
SMILES | Efflux pump mplx | ATG4B inhibitor | GRK2 inh | CR mimetic SO | Cmpd fluor yeast | CaMdr1 efflux inh | Cdr2 pump inh | Cdr1 pump inh
COc1cc(/C=N/NC(=O)CNc2n[nH]c(=O)[nH]c2=O)ccc1O | - | - | - | - | . | . | . | .
Cc1cc(C)n2nc(SCc3cccc(F)c3)nc2n1 | - | - | - | - | . | . | . | .
COc1ccc(N2CCN(C(=O)c3[nH]c4ccc(OC)cc4c3C)CC2)cc1 | - | - | - | - | . | . | . | .
Cc1ccc(NC(=S)N(Cc2cccs2)Cc2cc3cccc(C)c3[nH]c2=O)cc1 | 8.9 | - | - | - | - | - | - | -
N#C/C(=C/c1ccco1)c1nc2ccccc2s1 | - | - | - | - | - | - | - | -
O=C(C1CCCO1)N1CCN(S(=O)(=O)c2ccccc2)CC1 (configuration not stated) | 5.9 | - | - | - | - | - | - | -
Cc1ccsc1C(=O)N1CCC(CO)(Cc2ccccc2)CC1 | - | - | - | - | . | . | . | .
